PubChem BioAssay (EPA / NIEHS)
Active and inactive are the calls of the source. Rule for the calls: active = hit-call score of the fitted dose curve at least 0.9, where 1 is the maximum; inactive = score below 0.9.

Legend:
[1] = ATG_PBREM_CIS: Attagene CIS-FACTORIAL HepG2 Assay for human Phenobarbital-responsive Enhancer Module (PBREM) (AID 2282955); conditions: HepG2 PBREM cis-reporter, Attagene multiplexed transcription; actives raise or lower the signal
How it was run: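 HepG2 cells transiently transfected with multiple cis-regulated reporter transcription units; endogenous factor activity at the PBREM element measured as reporter mRNA 24 h after dosing, via RT-PCR and capillary electrophoresis of fluorescent fragments; bidirectional fitting versus DMSO.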

[2] = biological target: Paired box protein Pax-6 (Homo sapiens) (UniProt P26367); experiment: ATG_Pax6_CIS: Attagene CIS-FACTORIAL HepG2 Assay for human Paired Box 6 (PAX6) (AID 2282956); conditions: HepG2 CIS-FACTORIAL PAX6 reporter transcription, RNA readout; actives raise or lower the signal
Sequence of Paired box protein Pax-6 (Homo sapiens) (P26367 whole entry, looked up): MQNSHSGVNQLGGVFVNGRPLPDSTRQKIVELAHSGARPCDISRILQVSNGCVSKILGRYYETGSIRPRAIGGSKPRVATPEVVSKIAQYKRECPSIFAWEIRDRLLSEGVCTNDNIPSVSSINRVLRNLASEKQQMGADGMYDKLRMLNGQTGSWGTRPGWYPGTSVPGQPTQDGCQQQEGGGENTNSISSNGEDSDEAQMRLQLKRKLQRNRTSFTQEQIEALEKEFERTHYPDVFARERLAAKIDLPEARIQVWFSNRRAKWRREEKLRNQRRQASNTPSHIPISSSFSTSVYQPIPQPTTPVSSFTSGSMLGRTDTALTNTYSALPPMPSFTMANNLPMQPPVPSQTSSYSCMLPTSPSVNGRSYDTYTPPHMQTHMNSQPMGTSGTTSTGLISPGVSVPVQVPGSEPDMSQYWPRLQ
How it was run: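 DMSO-referenced bidirectional fits of reporter mRNA fluorescence; HepG2 with transient cis-promoter MRTUs, 24 h post-dose, RT-PCR plus capillary electrophoresis detection.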

[3] = ATG_PXRE_CIS: Attagene CIS-FACTORIAL HepG2 Assay for human Pregnane X Receptor Element (PXRE) (AID 2282957); conditions: HepG2 Attagene CIS-FACTORIAL PXRE reporter, mRNA; actives raise or lower the signal
How it was run: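 Bidirectional activity, baselined to DMSO, derived from reporter mRNA fluorescence (RT-PCR plus capillary electrophoresis) in HepG2 cells bearing cis-promoter reporter units, 24 h exposure.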

[4] = ATG_PPRE_CIS: Attagene CIS-FACTORIAL HepG2 Assay for human Peroxisome Proliferator-activated Response Element (PPRE) (AID 2282958); conditions: HepG2 PPRE cis-element reporter, Attagene transcription factor profiling; actives raise or lower the signal
How it was run: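 HepG2 cells transiently transfected with multiplexed cis-element reporter units measure endogenous transcription factor activity. After 24 h compound exposure, reporter mRNA is quantified by RT-PCR, 6-FAM labeling, HpaI digestion and capillary electrophoresis; bidirectional fits are made against DMSO baseline.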

[5] = ATG_RORE_CIS: Attagene CIS-FACTORIAL HepG2 Assay for human RAR-related Orphan Receptor Element (RORE) (AID 2282959); conditions: HepG2 Attagene cis-factorial RORE reporter, mRNA; actives raise or lower the signal
How it was run: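 HepG2 cells transiently transfected with multiple cis-element reporter transcription units, exposed to chemical for 24 h. Reporter mRNA quantified by RT-PCR, 6-FAM primer-extension labeling, HpaI digestion and capillary electrophoresis; bidirectional fit versus DMSO baseline.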

[6] = biological target: Transcription factor Sp1 (Homo sapiens) (UniProt P08047); experiment: ATG_Sp1_CIS: Attagene CIS-FACTORIAL HepG2 Assay for human Specificity Protein 1 (Sp1) (AID 2282961); conditions: HepG2 Sp1 cis-reporter transcription, actives raise or lower the signal
Sequence of Transcription factor Sp1 (Homo sapiens) (P08047 whole entry, looked up): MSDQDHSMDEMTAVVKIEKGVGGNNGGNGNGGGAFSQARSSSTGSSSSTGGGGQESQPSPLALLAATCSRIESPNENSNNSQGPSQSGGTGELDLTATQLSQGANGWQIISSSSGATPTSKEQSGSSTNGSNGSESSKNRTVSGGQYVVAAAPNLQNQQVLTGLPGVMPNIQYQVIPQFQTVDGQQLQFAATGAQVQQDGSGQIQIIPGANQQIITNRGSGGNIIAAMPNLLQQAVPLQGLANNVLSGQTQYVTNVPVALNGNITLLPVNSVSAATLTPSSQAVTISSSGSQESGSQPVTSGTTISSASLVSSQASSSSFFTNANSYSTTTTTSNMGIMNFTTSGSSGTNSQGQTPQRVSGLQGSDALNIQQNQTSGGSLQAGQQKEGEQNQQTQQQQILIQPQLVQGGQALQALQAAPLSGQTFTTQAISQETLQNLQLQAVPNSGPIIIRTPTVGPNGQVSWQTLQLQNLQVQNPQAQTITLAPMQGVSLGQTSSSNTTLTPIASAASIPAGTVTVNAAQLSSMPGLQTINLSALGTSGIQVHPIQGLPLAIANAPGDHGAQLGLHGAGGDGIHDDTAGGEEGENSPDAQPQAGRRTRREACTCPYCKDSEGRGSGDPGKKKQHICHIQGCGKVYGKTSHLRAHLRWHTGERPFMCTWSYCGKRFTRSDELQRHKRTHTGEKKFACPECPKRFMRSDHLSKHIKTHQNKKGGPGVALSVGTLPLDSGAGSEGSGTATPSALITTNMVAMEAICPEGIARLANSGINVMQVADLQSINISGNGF
How it was run: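 HepG2 cells transiently transfected with multiple reporter transcription units driven by cis-regulatory elements; Sp1-responsive reporter mRNA measured 24 h after dosing by RT-PCR and capillary electrophoresis fluorescence, fitted bidirectionally against DMSO baseline.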

[7] = ATG_TA_CIS: Attagene CIS-FACTORIAL HepG2 Assay for human TA Basal Promoter (AID 2282964); conditions: HepG2 Attagene CIS-factorial TA basal promoter reporter; actives raise or lower the signal
How it was run: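 Background internal-marker endpoint from a 52-component HepG2 cis-reporter panel. Cells treated 24 h; reporter transcripts quantified via RT-PCR and CE fluorescence against DMSO baseline.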

[8] = biological target: Signal transducer and activator of transcription 3 (Homo sapiens) (UniProt P40763); experiment: ATG_STAT3_CIS: Attagene CIS-FACTORIAL HepG2 Assay for human Signal Transducer and Activator of Transcription 3 (STAT3) (AID 2282963); conditions: HepG2, Attagene cis-factorial STAT3 reporter transcription; actives raise or lower the signal
Sequence of Signal transducer and activator of transcription 3 (Homo sapiens) (P40763 whole entry, looked up): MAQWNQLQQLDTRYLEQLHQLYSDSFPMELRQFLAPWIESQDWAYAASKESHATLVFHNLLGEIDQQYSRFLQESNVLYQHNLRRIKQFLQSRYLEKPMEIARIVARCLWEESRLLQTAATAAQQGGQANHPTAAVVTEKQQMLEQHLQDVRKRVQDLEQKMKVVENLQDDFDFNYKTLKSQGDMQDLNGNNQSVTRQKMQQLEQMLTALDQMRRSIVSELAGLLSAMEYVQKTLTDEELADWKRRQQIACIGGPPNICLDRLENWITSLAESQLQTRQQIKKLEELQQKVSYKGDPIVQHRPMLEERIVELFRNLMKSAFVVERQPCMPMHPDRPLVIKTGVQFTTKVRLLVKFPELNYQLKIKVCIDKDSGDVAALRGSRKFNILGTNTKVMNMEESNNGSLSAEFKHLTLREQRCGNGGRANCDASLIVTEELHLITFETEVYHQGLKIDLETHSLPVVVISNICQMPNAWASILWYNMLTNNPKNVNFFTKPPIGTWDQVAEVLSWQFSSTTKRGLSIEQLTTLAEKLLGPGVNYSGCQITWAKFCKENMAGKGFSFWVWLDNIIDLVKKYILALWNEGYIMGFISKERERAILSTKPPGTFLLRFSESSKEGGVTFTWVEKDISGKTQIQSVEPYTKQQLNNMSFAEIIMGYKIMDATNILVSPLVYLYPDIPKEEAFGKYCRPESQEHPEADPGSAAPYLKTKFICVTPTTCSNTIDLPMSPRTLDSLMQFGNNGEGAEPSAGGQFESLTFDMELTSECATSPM
How it was run: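 Uses human liver HepG2 transiently carrying cis-regulated reporter transcription units. Following 24 h dosing, reporter mRNA induction was detected by RT-PCR and capillary electrophoresis, analysed bidirectionally versus DMSO.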

[9] = ATG_Sox_CIS: Attagene CIS-FACTORIAL HepG2 Assay for human SRY-box transcription factor (SOX) (AID 2282960); conditions: HepG2 Attagene cis-factorial SOX reporter, mRNA; actives raise or lower the signal
How it was run: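 HepG2 cells transiently transfected with cis-element-driven multiple reporter transcription units, dosed 24 h; reporter mRNA measured by RT-PCR, FAM labelling, HpaI digestion and capillary electrophoresis. Bidirectional fit versus DMSO baseline.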

[10] = ATG_SREBP_CIS: Attagene CIS-FACTORIAL HepG2 Assay for human Sterol Regulatory Element Binding (SREBP) (AID 2282962); conditions: HepG2 Attagene cis-factorial SREBP reporter, mRNA; actives raise or lower the signal
How it was run: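 In this cis-format assay, HepG2 liver cells express reporters controlled by promoter elements responsive to native transcription factors. Exposure lasts 24 h; reporter mRNA fluorescence from capillary electrophoresis gives the signal, fitted bidirectionally against DMSO.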

Measured: AC50

CC=Cc1ccc(O)c(OC)c1
active: [3] 26.1 µM
not listed: [8] | [9] | [10]
inactive: all other assays above

COc1cc(S(=O)(=O)O)c(C)cc1N=Nc1c(O)ccc2cc(S(=O)(=O)O)ccc12
not listed: [9] | [10]
inactive: all other assays above

CCCCCCCCCCC
not listed: [4]
inactive: all other assays above

COCCOC[C@H](CC1(C(=O)NC2CCC(C(=O)O)CC2)CCCC1)C(=O)Oc1ccc2c(c1)CCC2 (stereo partly drawn)
active: [3] 20.2 µM
not listed: [8] | [9]
inactive: all other assays above

COc1ccc(C)cc1N
not listed: [8] | [9]
inactive: all other assays above

CCCCCCCCCCCCCO
active: [2] 34.3 µM
not listed: [5] | [8]
inactive: all other assays above

Cc1cccc([N+](=O)[O-])c1C
active: [3] 27.1 µM
inactive: [1] | [2] | [4] | [6] | [7]

Cc1ccc(N(C)C)cc1
active: [3] 27.4 µM
not listed: [5] | [9]
inactive: all other assays above

CCCc1cc(=O)[nH]c(=S)[nH]1
active: [3] 65.4 µM
not listed: [9] | [10]
inactive: all other assays above

Cc1cc(=O)[nH]c(=S)[nH]1
not listed: [8] | [9]
inactive: all other assays above

Oc1ccc2ccccc2c1N=Nc1ccccc1
active: [1] 5.39 µM | [3] 7.05 µM | [5] 2 µM
not listed: [4] | [10]
inactive: all other assays above

COc1cc(-c2nc(NC(=O)c3cc4cc(C)cc(C)c4n3CC(=O)O)sc2CCC2CCCCC2)c(OC)cc1Cl
active: [1] 4.42 µM | [2] 14.2 µM | [5] 10.4 µM | [6] 2.83 µM | [7] 10.3 µM
inactive: [3] | [4] | [10]

C1CCC(SSC2CCCCC2)CC1
active: [6] 158 µM
not listed: [9] | [10]
inactive: all other assays above

FC(F)(F)C(F)(F)C(F)(F)C(F)(F)C(F)(F)C(F)(F)CCI
not listed: [8] | [9]
inactive: all other assays above

CC(=O)OCCOCCOCCOC(C)=O
not listed: [9]
inactive: all other assays above

CC1(C)NC(=O)NC1=O
active: [3] 25.7 µM
not listed: [8] | [9] | [10]
inactive: all other assays above

O=c1c(O)c(-c2ccc(O)c(O)c2)oc2cc(O)cc(O)c12
active: [3] 76.2 µM
not listed: [4]
inactive: all other assays above

CNC(=O)[C@H]1O[C@@H](n2cnc3c(NCc4cc(Cl)ccc4OCc4cc(C)no4)ncnc32)[C@H](O)[C@@H]1N
not listed: [9] | [10]
inactive: all other assays above

COC(=O)c1ccc(O)cc1
not listed: [1] | [5] | [8]
inactive: all other assays above

NC(=O)Cn1c(=O)cc(CCN2CCN(c3nccc4sccc34)CC2)c2ccc(F)cc21
inactive: [2] | [4] | [5] | [6] | [7]
active: [3] 5.72 µM

O=c1[nH]cc(F)c(=O)[nH]1
not listed: [1] | [10]
inactive: all other assays above

NCCO
not listed: [1] | [4]
inactive: all other assays above

Cc1nc(C)nc(N2C[C@@H](C)N(c3ccnc([C@@H](C)O)n3)[C@@H](C)C2)n1
inactive: [2] | [3] | [5] | [6] | [10] | [7]
